“And” between values parts separate entries of the source, which are not always exact repeats. Equal values may be shown once. About 2,000 (36%) of roughly 5,500 compounds were called active. Roughly 18% stayed inconclusive and do not appear here. No stated cut-off is given here; in the data, active means normalized growth mostly below about 0.91 (no sharp cut-off); inconclusive means no clear call, values can overlap the other calls; inactive means mostly above about 0.92. Some of the results follow.
Assay: chemical genetic growth profiling, strain panel (AID 1159580);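 further: tested at 20 µM; growth read once vehicle control cultures reached saturation at 30 °C; 1 = growth at the plate median or of vehicle wells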
Settings: S. cerevisiae deletion strains, growth OD

Measured: normalized growth

O=C(/C=C/c1ccc(O)c(O)c1)O[C@@H]1C[C@](O)(C(=O)O)C[C@@H](O)[C@H]1O
inactive: locus YAL021C, strain ccr4, stronger effect = lower value 1.05 | locus YAL026C, strain drs2, stronger effect = lower value 0.979 | locus YAL030W, strain snc1, stronger effect = lower value 0.983 | locus YBL061C, strain skt5, stronger effect = lower value 0.992 | locus YBR009C, strain hhf1, stronger effect = lower value 0.994 | locus YBR021W, strain FUR4, stronger effect = lower value 0.992 | locus YBR023C, strain chs3, stronger effect = lower value 1.03 | locus YBR171W, strain sec66, stronger effect = lower value 0.95 | locus YBR229C, strain ROT2, stronger effect = lower value 0.997 | locus YBR231C, strain swc5, stronger effect = lower value 0.956 | locus YBR279W, strain paf1, stronger effect = lower value 0.988 | locus YCL011C, strain gbp2, stronger effect = lower value 0.985 | locus YCL016C, strain dcc1, stronger effect = lower value 1.02 | locus YCL029C, strain bik1, stronger effect = lower value 1.02 | locus YCL061C, strain MRC1, stronger effect = lower value 1 | locus YCL069W, strain vba3, stronger effect = lower value 0.964 | locus YCR088W, strain abp1, stronger effect = lower value 0.968 | locus YDL005C, strain med2, stronger effect = lower value 0.966 | locus YDL035C, strain GPR1, stronger effect = lower value 0.984 | locus YDL040C, strain nat1, stronger effect = lower value 0.98 | locus YDL074C, strain BRE1, stronger effect = lower value 1.04 | locus YDL101C, strain DUN1, stronger effect = lower value 1.02 | locus YDL185W, strain tfp1, stronger effect = lower value 1.01 | locus YDL192W, strain arf1, stronger effect = lower value 1 | locus YDR001C, strain nth1, stronger effect = lower value 0.98 | locus YDR069C, strain doa4, stronger effect = lower value 0.97 | locus YDR101C, strain arx1, stronger effect = lower value 1.02 | locus YDR137W, strain rgp1, stronger effect = lower value 0.98 | locus YDR150W, strain NUM1, stronger effect = lower value 1.01 | locus YDR159W, strain sac3, stronger effect = lower value 0.915 | locus YDR162C, strain NBP2, stronger effect = lower value 1.01 | locus YDR195W, strain ref2 0.942 | locus YDR297W, strain sur2, stronger effect = lower value 0.99 | locus YDR318W, strain mcm21, stronger effect = lower value 1.01 | locus YDR334W, strain swr1, stronger effect = lower value 0.974 | locus YDR335W, strain msn5, stronger effect = lower value 0.973 | locus YDR388W, stronger effect = lower value 1.01 | locus YDR392W, strain spt3, stronger effect = lower value 0.997 | locus YDR502C, strain sam2, stronger effect = lower value 1.02 | locus YEL003W, strain gim4, stronger effect = lower value 0.976 | locus YEL037C, strain rad23, stronger effect = lower value 0.973 | locus YEL061C, strain CIN8 (second series), stronger effect = lower value 0.965 | locus YEL061C, strain CIN8, stronger effect = lower value 1.01 | locus YER015W, strain faa2, stronger effect = lower value 0.988 | locus YER016W, strain bim1, stronger effect = lower value 0.968 | locus YER110C, stronger effect = lower value 1.02 | locus YER111C, strain swi4, stronger effect = lower value 0.976 | locus YER155C, strain BEM2 (second series), stronger effect = lower value 0.993 | locus YER155C, strain BEM2, stronger effect = lower value 1.01 | locus YER167W, strain BCK2, stronger effect = lower value 1.01 | locus YFR010W, strain ubp6, stronger effect = lower value 0.972 | locus YGL078C, strain dbp3, stronger effect = lower value 1.01 | locus YGL086W, strain mad1, stronger effect = lower value 1.02 | locus YGL167C, strain pmr1, stronger effect = lower value 0.971 | locus YGL173C, strain kem1, stronger effect = lower value 0.959 | locus YGL227W, strain vid30, stronger effect = lower value 0.975 | locus YGL240W, strain doc1, stronger effect = lower value 0.962 | locus YGL248W, strain PDE1, stronger effect = lower value 1.01 | locus YGL253W, strain hxk2, stronger effect = lower value 0.949 | locus YGR078C, strain PAC10, stronger effect = lower value 1.03 | locus YGR135W, strain pre9, stronger effect = lower value 0.997 | locus YGR252W, strain gcn5, stronger effect = lower value 0.97 | locus YHR013C, strain ard1, stronger effect = lower value 0.997 | locus YHR027C, strain rpn1, stronger effect = lower value 0.985 | locus YHR030C, strain SLT2, stronger effect = lower value 1.01 | locus YHR079C, strain IRE1 (second series), stronger effect = lower value 1.01 | locus YHR079C, strain IRE1, stronger effect = lower value 1 | locus YHR094C, strain hxt1, stronger effect = lower value 1.02 | locus YHR129C, strain ARP1, stronger effect = lower value 1 | locus YHR142W, strain chs7, stronger effect = lower value 0.975 | locus YHR200W, strain rpn10, stronger effect = lower value 1.02 | locus YIL066C, strain RNR3, stronger effect = lower value 0.981 | locus YIL073C, strain SPO22, stronger effect = lower value 1.02 | locus YIL125W, strain kgd1, stronger effect = lower value 1.02 | locus YIR030C, strain dcg1, stronger effect = lower value 1.01 | locus YJL092W, strain hpr5, stronger effect = lower value 0.969 | locus YJL095W, strain BCK1 (second series), stronger effect = lower value 0.953 | locus YJL095W, strain BCK1, stronger effect = lower value 1.04 and 1.02 | locus YJL115W, strain asf1, stronger effect = lower value 0.992 | locus YJL129C, strain trk1, stronger effect = lower value 0.966 | locus YJL134W, strain LCB3, stronger effect = lower value 1.01 | locus YJL154C, strain vps35, stronger effect = lower value 0.976 | locus YJL164C, strain tpk1, stronger effect = lower value 1.01 | locus YJL166W, strain qcr8, stronger effect = lower value 0.974 | locus YJL168C, strain set2, stronger effect = lower value 1 | locus YJL187C, strain SWE1 (second series), stronger effect = lower value 1.03 | locus YJR043C, strain POL32, stronger effect = lower value 1.01 | locus YJR066W, strain TOR1, stronger effect = lower value 0.947 | locus YJR075W, strain HOC1, stronger effect = lower value 1.04

From PubChem BioAssay AID1159580 (chemical genetic matrix, 2015)
